# The full list was thinned out, with hits kept by preference.
# Sm TGR block: blocks Schistosoma mansoni thioredoxin glutathione reductase; 3% of 360,000 active; purified TGR, DTNB reduction, TNB absorbance 405 nm; Q962Y6; Potency, µM (series often up to 114 µM), for inactives: at the highest dose activity change, negative = inhibition, most hits filed as inhibitors; AID 485364; also: potency is read from the fitted curve at half-maximal effect; % is scaled to controls: 0 for no effect and ±100 for the full control effect; nearly all actives have a fitted effect of over 60% in size
#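 TGR 20 nM + NADPH 100 uM (dispensed conc.), cpd preinc 15 min RT; start with NADPH (500 uM addition) then DTNB (15 mM addition). Kinetic TNB absorbance, 405 nm filter. Four-parameter Hill fit across titration.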
# LmPK inhibitor: blocks Leishmania mexicana pyruvate kinase activity; AID 1721; 0.37% of 290,000 active; Potency, µM (doses to about 57.5 µM), for the others: at the top dose activity change, negative = inhibition, hits mostly inhibitors; purified LmPK, Kinase-Glo ATP luminescence, 1 h; Q27686; also: potency is read from the fitted curve at half-maximal effect; % is scaled to controls: 0 for no effect and ±100 for the full control effect
# Target sequence (Q27686 whole entry, looked up): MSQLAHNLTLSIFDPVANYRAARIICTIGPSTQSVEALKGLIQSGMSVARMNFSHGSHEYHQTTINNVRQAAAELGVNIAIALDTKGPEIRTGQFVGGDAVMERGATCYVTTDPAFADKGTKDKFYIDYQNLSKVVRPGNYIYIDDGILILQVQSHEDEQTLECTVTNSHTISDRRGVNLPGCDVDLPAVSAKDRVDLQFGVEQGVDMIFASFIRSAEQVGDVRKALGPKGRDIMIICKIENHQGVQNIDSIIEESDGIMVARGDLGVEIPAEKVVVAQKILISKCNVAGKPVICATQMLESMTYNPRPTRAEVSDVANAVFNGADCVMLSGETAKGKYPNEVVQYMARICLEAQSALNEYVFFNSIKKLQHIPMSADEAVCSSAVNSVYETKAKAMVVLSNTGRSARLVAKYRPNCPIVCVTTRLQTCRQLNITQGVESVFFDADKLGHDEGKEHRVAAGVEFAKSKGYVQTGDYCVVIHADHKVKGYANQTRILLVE
#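 qHTS format; LmPK 0.1 nM; substrates PEP 0.5 mM and ADP 0.1 mM. One-hour room-temperature incubation, then coupled luciferase luminescence; 0.5 nM enzyme wells mark activation.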
# TbPYK inhibitor: T. brucei pyruvate kinase inhibition. Q57TT1. AID 624173. 0.12% of 410,000 active. TbPYK enzyme, Kinase-Glo Plus ATP luminescence, 45 min. Potency, µM (top dose mostly 76.8 µM), inactives show at the top dose activity, negative = inhibition, actives largely listed as inhibitors; also: potency is read from the fitted curve at half-maximal effect; % is scaled to controls: 0 for no effect and ±100 for the full control effect; nearly all actives have a fitted effect of over 50% in size
#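 Assay buffer: 50 mM TEA pH 7.2, 100 mM KCl, 10 mM MgCl2, 0.05% BSA, 0.01% Tween-20. Pyruvate kinase from T. brucei plus substrate met compound, then ADP (130 uM final). Luminescence was read post 45 min RT.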
# Shiga toxin inh: Shiga toxin inhibition; Vero cells, Shiga toxin protein synthesis inhibition reporter; inhibition, % at 38.7 µM; 9.2% of 290,000 active; AID 2315; in the data active = inhibition mostly above about 28%, no sharp cut-off; inactive = mostly below about 43%; also: 0% is about no effect
# Cycloheximide cs: affects cycloheximide protein synthesis inhibition readout, counter-screen | 12% of 300,000 active | cell reporter, cycloheximide protein synthesis inhibition counterscreen | AID 2314 | max response, %; in the data active = max response mostly above about 13%, no sharp cut-off; inactive = mostly below about 14%; also: read at 38.3 µM for the half of the compounds with a filed dose; 0% is about no effect
# FBPA Giardia inh: Giardia lamblia aldolase inhibition. Potency, µM (highest dose often 59.6 µM), for the others: top-dose activity, negative = inhibition, usual class: inhibitors. purified Giardia FBPA. 0.71% of 290,000 active. AID 2451. A8B2U2; also: potency is read from the fitted curve at half-maximal effect; % is scaled to controls: 0 for no effect and ±100 for the full control effect; nearly all actives have a fitted effect of over 55% in size
#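 40 nM FBPA preincubated 10 min at RT with compound (up to 57.5 uM final), then substrate plus GAPDH/TPI/NAD/arsenate coupling and diaphorase/resazurin added. Fluorescence read after 20 min at RT, 525/598 nm.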
# * marks the source's active call; other numbers are inactive results; ? = inconclusive; / = not tested or not shown; [ ] = remark or other dose. Unless noted, calls follow the shape of the dose curve; as a rule, active = well fitted curve in the direction sought with a large enough effect; inconclusive = small, poorly fitted or top-dose-only effect, or another doubt; inactive = no such curve, though single readings can be large; an effect the other way counts as inactive or inconclusive.
SMILES,Sm TGR block,LmPK inhibitor,TbPYK inhibitor,Shiga toxin inh,Cycloheximide cs,FBPA Giardia inh
COC(=O)c1cc(-c2ccccc2)sc1N,-22.4%,4.6%,-7.5%,58.4*,26.2*,-4.4%
CC(C)=CCC/C(C)=C/CO/N=C1/[C@H]2O[C@@H]2[C@@H](O)[C@H]2[C@H]1CCn1c(=O)n(Cc3cc4c(cc3Cl)OCO4)c(=O)n12,/,/,/,/,/,2.8%[12.9 µM]
COc1ccc(C(=O)Nc2ccc([N+](=O)[O-])cn2)c(OC)c1,3.0%,2.9%,0.5%,107.3*,35.6*,-2.5%
CCCS/C(N)=N/N=C/c1cc(C)ccc1O,-4.3%,0.8%,1.4%,144.9*,41.5*,1.2%
O=C(/C=C/c1ccccc1)NC1CC2CCC1C2 (stereo not drawn),3.6%,-1.6%,-2.1%,106.1*,44.8*,-7.1%
CCCCN(C(=O)C(C)Oc1ccc(Br)cc1)c1c(N)n(Cc2ccccc2)c(=O)[nH]c1=O (stereo not drawn),89.1µM*,-2.3%,?,-30.4,1.2,/
Cc1ccc(-c2csc(N/N=C/C=C/c3ccccc3)n2)cc1,-2.7%,1.5%,-17.1%,49.2,16.3*,-1.0%
Cc1ccc(-c2cc(C(=O)Nc3cc(C)on3)c3ccccc3n2)cc1,-11.9%,3.2%,6.3%,15.6,3.1,0.6%
CSc1nnc(-c2ccccc2)o1,-1.1%,-0.5%,-3.8%,47.9,-3.4,0.6%
O=C(NC1CCCCCC1)C(=S)NCc1ccccc1,/,3.7%,-22.6%,61.9*,39.5*,-25.6%
Cn1ccsc1=NC(=O)c1ccc(Cl)c([N+](=O)[O-])c1,0.7%,-1.2%,3.0%,53.3*,16.5*,-4.2%
COc1ccc(N2CCN(c3nc4ccc(C)cc4n4nnnc34)CC2)cc1,8.1%,/,0.7%,/,/,/
Cc1cc(C)n(-c2ccc(C(=O)Nc3ccc4c(c3)OCO4)cc2)n1,12.1%,1.0%,2.2%,26.5,15.4,-8.7%
O=C(NCCSCc1ccco1)Nc1ccccc1,35.5µM*,2.7%,-3.4%,56.7,48.4*,0.1%
NS(=O)(=O)c1ccc(CCNC(=O)COC(=O)C2COc3ccccc3O2)cc1 (stereo not drawn),/,/,5.6%,/,/,/
O=C(N/N=C/C=C\c1ccccc1[N+](=O)[O-])c1ccncc1,19.1%,11.4%,3.0%,-8.5,1.0,?
CC1=CCC2COC(c3ccc[n+](Cc4ccccc4)c3)C1C2 (stereo not drawn),35.5µM*,-3.5%,2.0%,-7.5,-3.5,?
Cc1cc(C(=O)NCc2cccs2)cs1,-5.1%,2.7%,9.0%,41.2,16.0,-11.8%
COc1ccc(NC(=O)Cn2nnnc2-c2ccccc2F)c(C)c1,0.5%,/,2.3%,/,/,/
CN(CC(=O)NCCc1ccccc1)S(=O)(=O)c1cccs1,0.6%,-1.8%,-9.4%,21.6,14.7,13.9%
CC(=O)c1cc(-c2ccc(F)cc2)n(CC(=O)NCc2ccc(C)cc2)c1C,14.2%,/,1.9%[15.4 µM],/,/,/
Cc1ccc(Nc2nc3ccccc3[nH]2)nc1,5.4%,5.2%,0.8%,53.5*,26.5*,5.4%
Fc1cccc2sc(Nc3nc4ccccc4s3)nc12,-8.0%,-2.7%,-6.5%,69.2*,55.7*,15.6%
COC(=O)N/N=C/c1ccc(-c2ccc(C)c(Cl)c2)o1,-2.1%,-0.1%,5.1%,38.4,16.1*,1.7%
Cc1ccc(C(=O)O/N=C(\N)c2ccccn2)cc1C,-9.3%,?,?,-12.2,-3.6,2.4%
COc1ccc(NC(=O)CSc2c(C(C)C)cnc3c2c(=O)n(C)c(=O)n3C)c(OC)c1,0.3%,/,-9.9%,/,/,/
